Laboratory results as given in PubChem BioAssay (NCI).
About 83,000 compounds went through this panel and 20% of them were active in at least one assay; those are over-represented in the sample as a whole.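 Percent growth is the endpoint: 0 to 100 indicates growth inhibition (40 means 60% inhibition), 0 means no net growth, and negative values indicate cell death.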 Unmarked numbers belong to inactive results. Activity calls are given as the source filed them.

Tested on: NCI-H460 lung
Assay: NCI-60 one-dose screen, 48 h (100 = growth as untreated, 0 = no growth, -100 = all killed)
Details: 10 µM unless noted
Description: Growth inhibition of the NCI-H460 human Non-Small Cell Lung tumor cell line is measured as a screen for anti-cancer activity. Cells are grown in 96 well plates and exposed to the test compound for 48 hours. Compounds are tested at a single concentration, which is 10^-5 M for most compounds. The reported endpoint is percent growth (GI% or GIPRCNT), where numbers from 0 - 100% represent growth inhibition, and numbers from -100% - 0 represent cell death. For example, a value of 40 represents 60% growth inhibition. A value of 0 means no net growth occurred over the course of the experiment. A value of -40 indicates 40% of cells at the beginning of the experiment died by the end of the experiment. A value of -100 means all cells are dead at the end of the experiment.
NCI-60 Human Tumor Cell Lines Screen was performed using the standard one-dose NCI protocol, which is described in more detail at https://dtp.cancer.gov/discovery_development/nci-60/default.htm.
Compounds with GIPRCNT values below 10 were considered active. Activity score was based on GIPRCNT using the following formula: […]
Score is 0 for GIPRCNT values of 100 or above, 50 for GIPRCNT values of 0, and 100 for GIPRCNT values of -100.

Row | SMILES | growth
1 | COc1cc2nc(Cl)nc(Nc3cccc(C(=O)/C=C/c4ccc(F)cc4)c3)c2cc1OC | 95.4%
2 | O=C(NCN1C(=O)c2cccc3cccc(c23)C1=O)N1CCC(Cc2ccccc2)CC1 | 103%
3 | Cn1cc(-c2csc(-c3c[nH]c4ccccc34)n2)c2cccnc21 | 14.6%
4 | CCN(CC)CCCCCNc1cc(OC(=O)c2ccccc2)cc2cccnc12 | 163%
5 | OCC12CCCC(CO)(COC1)C2O (stereo not given) | 100%
6 | NS(=O)(=O)c1ccc(CCNC(=O)/C=C/c2ccc(Cl)cc2)cc1 | 98%
7 | COc1cc(NC(C)CN(CC(C)C)C(C)C)c2ncccc2c1 (stereo not given) | 106%
8 | N#C/C(=C\c1ccc(-c2ccc(Br)cc2)o1)c1nc(-c2ccco2)cs1 | 91.4%
9 | C=C(C)[C@@H]1CC[C@]2(C(=O)O)CC[C@]3(C)[C@H](CC[C@@H]4[C@@]5(C)C/C(=C/c6ccc(OC)cc6)C(=O)C(C)(C)[C@@H]5CC[C@]43C)[C@@H]12 | 1.81% (active)
10 | COc1ccc2c(c1)c(-c1nc(-c3cn(C)c4ncccc34)cs1)cn2CCN | 31.7%
11 | CCC(CC)C(=O)OC(C)COc1ccc(C(C)(C)C)cc1 (stereo not given) | 106%
12 | Cc1ccc(S(=O)(=O)Nc2ccc(-c3cc(-c4cccc(F)c4)c(C#N)c(N)n3)cc2)cc1 | 93.3%
13 | COc1cc2c(cc1-c1c(C)noc1C)ncc1nc(C3CCC(F)(F)CC3)n([C@@H](C)COC(F)F)c12 | 55.3%
14 | N#CC1=C(N)Oc2c(c(N)nn2-c2ccccc2)C1c1ccc(Cl)cc1Cl (stereo not given) | 106%
15 | C=C(C)[C@@H]1CC[C@]2(C(=O)OC)CC[C@]3(C)[C@H](CC[C@@H]4[C@@](C)(CC/C(N)=N/O)[C@H](C(=C)C)CC[C@]43C)[C@@H]12 | 99.5%
16 | COc1ccc2c(c1)c(-c1nc(-c3c[nH]c4ncccc34)cs1)cn2CCN | 45%
17 | Nc1nc2c3ccncc3cc(-c3cccc(Cl)c3)c2c2cnccc12 | 12.9%
18 | CC1(C)[C@@H](O)CC[C@]2(C)[C@H]3CC[C@@H]4[C@H]5[C@H](C(=O)/C=C/c6ccc(C(F)(F)F)cc6)CC[C@]5(CO)CC[C@@]4(C)[C@]3(C)CC[C@@H]12 | 65.4%
19 | COc1cc2[nH]c(C(=O)c3cc(OC)c(OC)c(OC)c3)c(N)c2cc1C#CC1CC1 | 13.5%
20 | COc1ccc(C2(Cl)c3ccccc3N(c3ccccc3)c3ccccc32)cc1 | -55.2% (active)

Row | SMILES | growth
21 | COc1cccc(-c2nn(-c3ccccc3)cc2-c2ccnc(NCCCNS(=O)(=O)c3ccccc3)c2)c1 | 31.8%
22 | CN(C)c1ccc(N=C2C=CC(=O)C=C2)cc1 | 97.1%
23 | COc1cc(/C=N/NC(=S)NNC(=S)NC2CCCCC2)cc(OC)c1OC | 97.1%
24 | O=C1C(=O)N(CCCCn2cc(-c3ccccc3)nn2)c2ccccc21 | 99.9%
25 | O=C1C(=O)c2ccccc2C(O)=C1CCCc1ccc(C2CCCCC2)cc1 | 7.15% (active)
26 | COc1ccc(-c2nc3ncccn3c2-c2nc3ccc(Br)cc3[nH]2)cc1 | 90.1%
27 | COc1cccc(-c2nn(-c3ccccc3)cc2-c2ccnc(NCCNS(=O)(=O)c3cccc(F)c3)c2)c1 | 24.2%
28 | Cc1ccc2oc(=O)cc(-c3sc(N4CCCCC4)nc3-c3ccccc3)c2c1 | 91.1%
29 | Clc1cc(Cl)cc(Nc2ccc3c(OCCCN4CCOCC4)cccc3n2)c1 | 13.1%
30 | O=C(O[C@@H]1Cc2c(O)cc(O)cc2O[C@@H]1c1cc(O)c(O)c(O)c1)c1cc(O)c2c(c1)OCO2 | 105%
31 | COc1cc(-c2cc3ncccc3c3nc(N)c4cccnc4c23)cc(OC)c1OC | 3.55% (active)
32 | N#CC1=C(N)Oc2c(sc3c(F)cccc23)C1c1ccc(Cl)cc1 (stereo not given) | 13.1%
33 | COc1ccc(O)c(-c2cc(-c3ccc(Cl)cc3)c(C#N)c(=O)[nH]2)c1 | 69.3%
34 | CC(=O)N1N=C(c2ccc(C)cc2)CC1c1ccc(Oc2ccc(Br)cc2)cc1 (stereo not given) | 98.4%
35 | COc1ccccc1-n1cnc(N)c1C(=O)c1cc(OC)c(OC)c(OC)c1 | 14.5%
36 | Nc1ccc(Cl)cn1 | 105%
37 | Nc1c2c(nc3ccc(Br)cc13)CC(c1ccccc1)CC2=O (stereo not given) | 17.1%
38 | Cc1cccc(C)c1NC(=O)CSC(=S)N1CCCCC1 | 106%
39 | c1ccc(CN2C(c3ccccc3)=Nc3ccccc3C2c2c[nH]c3ccccc23)cc1 (stereo not given) | 43.4%
40 | O=C(CI)Nc1ccc(O)c2ccccc12 | 32.5%
